Legend:
Assay in all cases: DAPPL (digital affinity profiling via proximity ligation, sequencing); 10 mM Tris-HCl pH 7.5, 50 mM NaCl, 1 mM DTT, 4% glycerol, room temperature, 30 min; GST-TFs on glutathione beads, 16-mer random dsDNA library, 0.1% formaldehyde crosslink after washing; high values mean tight binding
Conditions in all cases: protein: recombinant; tags: N-terminal GST; dsDNA, one strand shown
FLI1 = molecular target: T1, FLI1 (Homo sapiens, UniProt Q01543 1-452)
T1 sequence: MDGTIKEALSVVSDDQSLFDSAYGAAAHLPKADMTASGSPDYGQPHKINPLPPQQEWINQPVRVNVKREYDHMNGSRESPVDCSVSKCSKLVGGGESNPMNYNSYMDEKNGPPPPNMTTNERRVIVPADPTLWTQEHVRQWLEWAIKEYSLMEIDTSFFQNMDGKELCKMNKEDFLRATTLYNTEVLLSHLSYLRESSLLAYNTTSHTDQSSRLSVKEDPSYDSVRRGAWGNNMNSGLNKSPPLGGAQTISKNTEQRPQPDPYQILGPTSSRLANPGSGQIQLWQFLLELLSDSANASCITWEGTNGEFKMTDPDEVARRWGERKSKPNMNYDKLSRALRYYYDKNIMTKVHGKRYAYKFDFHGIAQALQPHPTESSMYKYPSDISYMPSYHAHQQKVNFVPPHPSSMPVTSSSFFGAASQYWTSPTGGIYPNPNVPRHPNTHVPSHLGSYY
Method in brief: (§1)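 Sequencing on an Illumina NextSeq500 followed washing, crosslinking with 0.1% formaldehyde, proximity ligation (BsaI/T4 ligase, 1 h, 37 °C) and PCR amplification of pools that had been incubated for 30 min at room temperature with 200 nmole of a random double-stranded 16-mer DNA library in Tris/NaCl/DTT/glycerol buffer. Each pool held DNA-barcoded human transcription factors, expressed in yeast as GST fusions and captured on glutathione beads, plus a tag-only sample. Binding signal is a hexamer's read frequency for a factor divided by its frequency in the tag-only sample.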

ELK1 = molecular target: T2, ELK1 (Homo sapiens, UniProt P19419 1-428)
T2 sequence: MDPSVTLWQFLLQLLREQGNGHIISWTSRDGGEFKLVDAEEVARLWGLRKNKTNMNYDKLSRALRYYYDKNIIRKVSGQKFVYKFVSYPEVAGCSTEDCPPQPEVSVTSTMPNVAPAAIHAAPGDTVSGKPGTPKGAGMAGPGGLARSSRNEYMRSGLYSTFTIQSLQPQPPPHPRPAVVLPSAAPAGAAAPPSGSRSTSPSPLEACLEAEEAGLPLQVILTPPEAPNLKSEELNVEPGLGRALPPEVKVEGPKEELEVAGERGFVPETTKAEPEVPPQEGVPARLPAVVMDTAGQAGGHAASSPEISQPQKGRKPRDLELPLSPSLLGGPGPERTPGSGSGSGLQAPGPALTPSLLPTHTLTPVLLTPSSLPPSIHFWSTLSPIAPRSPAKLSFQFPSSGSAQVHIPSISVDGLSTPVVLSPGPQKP
Method in brief: as §1

GABPA = molecular target: T3, GABPA (Homo sapiens, UniProt Q06546 1-454)
T3 sequence: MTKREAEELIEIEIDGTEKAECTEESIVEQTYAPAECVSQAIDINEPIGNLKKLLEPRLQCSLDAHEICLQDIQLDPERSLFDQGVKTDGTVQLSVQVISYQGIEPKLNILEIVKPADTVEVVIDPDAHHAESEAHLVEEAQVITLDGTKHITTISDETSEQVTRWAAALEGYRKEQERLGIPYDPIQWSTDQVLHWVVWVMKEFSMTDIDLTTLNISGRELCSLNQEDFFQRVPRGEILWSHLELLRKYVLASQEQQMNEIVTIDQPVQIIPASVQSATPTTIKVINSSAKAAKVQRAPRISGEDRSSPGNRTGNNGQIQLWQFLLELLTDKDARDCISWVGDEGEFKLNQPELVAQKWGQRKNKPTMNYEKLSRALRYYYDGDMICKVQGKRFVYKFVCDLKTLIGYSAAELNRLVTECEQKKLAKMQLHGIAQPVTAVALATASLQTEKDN
Method in brief: as §1

ERG = molecular target: T4, ERG (Homo sapiens, UniProt P11308 1-479)
T4 sequence: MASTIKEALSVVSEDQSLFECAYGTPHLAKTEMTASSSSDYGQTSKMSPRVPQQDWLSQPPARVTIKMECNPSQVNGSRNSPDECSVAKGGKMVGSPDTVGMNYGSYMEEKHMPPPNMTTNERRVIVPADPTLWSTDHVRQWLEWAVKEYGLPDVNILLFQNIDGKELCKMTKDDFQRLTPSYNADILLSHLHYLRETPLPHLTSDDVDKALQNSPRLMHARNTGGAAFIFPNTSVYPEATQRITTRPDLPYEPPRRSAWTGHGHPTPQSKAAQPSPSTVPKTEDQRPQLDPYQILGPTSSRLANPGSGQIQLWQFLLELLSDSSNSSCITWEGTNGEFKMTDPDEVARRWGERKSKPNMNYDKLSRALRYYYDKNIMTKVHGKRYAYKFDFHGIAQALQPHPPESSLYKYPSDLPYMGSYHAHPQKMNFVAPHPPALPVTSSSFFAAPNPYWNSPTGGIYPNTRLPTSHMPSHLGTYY
Method in brief: as §1

ELF1 = ELF1 (Homo sapiens, UniProt P32519 1-619)
Chain of ELF1 (P32519 whole entry): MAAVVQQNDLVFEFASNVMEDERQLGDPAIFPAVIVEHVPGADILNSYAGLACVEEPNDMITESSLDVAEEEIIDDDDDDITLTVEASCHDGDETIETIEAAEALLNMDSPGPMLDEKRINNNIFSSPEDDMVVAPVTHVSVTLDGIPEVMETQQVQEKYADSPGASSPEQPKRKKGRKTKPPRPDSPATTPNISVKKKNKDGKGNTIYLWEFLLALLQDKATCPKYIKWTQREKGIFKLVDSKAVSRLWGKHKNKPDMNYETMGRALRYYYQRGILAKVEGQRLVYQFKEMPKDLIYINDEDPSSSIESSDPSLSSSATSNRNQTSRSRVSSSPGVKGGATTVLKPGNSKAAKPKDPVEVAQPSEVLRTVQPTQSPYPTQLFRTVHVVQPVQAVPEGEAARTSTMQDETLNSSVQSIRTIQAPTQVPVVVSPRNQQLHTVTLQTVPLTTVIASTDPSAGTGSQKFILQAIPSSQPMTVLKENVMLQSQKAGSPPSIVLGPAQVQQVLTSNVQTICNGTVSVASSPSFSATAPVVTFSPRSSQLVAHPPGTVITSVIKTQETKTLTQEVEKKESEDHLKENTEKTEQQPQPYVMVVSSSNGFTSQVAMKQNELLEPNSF
Method in brief: as §1

EHF = molecular target: T5, EHF (Homo sapiens, UniProt Q9NZC4 1-300)
T5 sequence: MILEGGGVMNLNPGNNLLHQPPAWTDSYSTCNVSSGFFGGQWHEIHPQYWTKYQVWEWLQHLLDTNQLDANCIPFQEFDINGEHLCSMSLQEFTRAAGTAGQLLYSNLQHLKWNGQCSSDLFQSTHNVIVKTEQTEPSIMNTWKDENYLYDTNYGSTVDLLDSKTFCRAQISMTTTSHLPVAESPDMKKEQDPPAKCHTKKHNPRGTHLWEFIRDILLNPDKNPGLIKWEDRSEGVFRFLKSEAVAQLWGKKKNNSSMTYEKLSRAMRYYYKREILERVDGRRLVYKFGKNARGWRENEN
Method in brief: as §1

SPI1 = SPI1 (Homo sapiens, UniProt P17947 1-270)
Method in brief: as §1

SPIB = SPIB (Homo sapiens, UniProt Q01892 1-262)
Chain of SPIB (Q01892 whole entry): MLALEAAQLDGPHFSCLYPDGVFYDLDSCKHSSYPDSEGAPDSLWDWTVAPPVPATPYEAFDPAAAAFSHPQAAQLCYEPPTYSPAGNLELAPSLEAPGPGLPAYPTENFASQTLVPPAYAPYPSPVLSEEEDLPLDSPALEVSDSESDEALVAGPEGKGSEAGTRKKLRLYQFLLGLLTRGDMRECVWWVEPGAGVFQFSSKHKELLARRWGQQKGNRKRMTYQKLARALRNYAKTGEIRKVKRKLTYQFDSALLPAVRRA
Method in brief: as §1

ELK3 = molecular target: T6, ELK3 (Homo sapiens, UniProt P41970 1-407)
T6 sequence: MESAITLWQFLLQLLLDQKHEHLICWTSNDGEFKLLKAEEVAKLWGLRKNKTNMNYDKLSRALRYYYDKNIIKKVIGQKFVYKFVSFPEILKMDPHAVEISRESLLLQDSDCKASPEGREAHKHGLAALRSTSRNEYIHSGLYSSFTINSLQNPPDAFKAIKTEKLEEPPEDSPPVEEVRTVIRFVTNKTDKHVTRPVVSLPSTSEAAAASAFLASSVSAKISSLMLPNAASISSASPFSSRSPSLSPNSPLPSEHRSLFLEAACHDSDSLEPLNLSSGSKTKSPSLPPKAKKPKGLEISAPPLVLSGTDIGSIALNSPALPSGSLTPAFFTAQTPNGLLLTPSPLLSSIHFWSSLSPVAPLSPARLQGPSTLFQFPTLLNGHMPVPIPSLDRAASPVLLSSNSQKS
Method in brief: as §1

Q: What does the source list for CTACCT?
A: binding signal (FLI1): 1.37 fold enrichment (6-mer frequency, TF over GST control); binding signal (ELK1): 1.46 fold enrichment (6-mer frequency, TF over GST control); binding signal (GABPA): 1.35 fold enrichment (6-mer frequency, TF over GST control); binding signal (ERG): 1.43 fold enrichment (6-mer frequency, TF over GST control); binding signal (ELF1): 1.35 fold enrichment (6-mer frequency, TF over GST control); binding signal (EHF): 1.46 fold enrichment (6-mer frequency, TF over GST control); binding signal (SPI1): 1.45 fold enrichment (6-mer frequency, TF over GST control); binding signal (SPIB): 1.4 fold enrichment (6-mer frequency, TF over GST control); binding signal (ELK3): 1.44 fold enrichment (6-mer frequency, TF over GST control)
